PubChem BioAssay (NCATS)
Results filed as inconclusive are left out. Entries that show only a call come without a potency. Unmarked numbers belong to inactive results. The source made the active and inactive calls. Calls come from the whole dose curve; as a rule, active = well fitted inhibition curve with a large enough effect; inconclusive = small, poorly fitted or top-dose-only effect; inactive = flat fitted curve, though single readings scatter.

Legend:
PC49 = assay: qHTS profiling for inhibitors of Plasmodium falciparum proliferation (AID 504749); note: potency is the fitted concentration of half-maximal effect; details: P. falciparum in erythrocytes, SYBR Green DNA, 72 h; series mostly up to 28.7 µM
Outline: (§1)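 Three-day growth assay of blood-stage parasites in erythrocytes (0.3% parasitemia, 2.5% hematocrit) at 37 C, 5% CO2, quantified by SYBR Green DNA staining after overnight detergent lysis.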

SC27B = assay: as above; details: P. falciparum in erythrocytes, SYBR Green DNA, 72 h; series mostly up to 28.7 µM
Outline: as §1

TAB109 = assay: as above; details: P. falciparum in erythrocytes, SYBR Green DNA, 72 h; series mostly up to 28.7 µM
Outline: as §1

TAB113 = assay: as above; details: P. falciparum in erythrocytes, SYBR Green DNA, 72 h; series mostly up to 28.7 µM
Outline: as §1

TAB165 = assay: as above; details: P. falciparum in erythrocytes, SYBR Green DNA, 72 h; series mostly up to 28.7 µM
Outline: as §1

W2 = assay: as above; details: P. falciparum in erythrocytes, SYBR Green DNA, 72 h; series mostly up to 28.7 µM
Outline: as §1

CRL-7250 = normal cell line; assay: Cytotoxic Profiling of Annotated Libraries Using Quantitative High-Throughput Screening (AID 1296008); details: Five cell lines viability, CellTiter-Glo ATP luminescence, 48-72 h; stronger effect = lower value
Outline: (§2)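 Cytotoxicity was measured as CellTiter-Glo ATP luminescence, read after 10 min at room temperature. Compound treatment of the cells lasted 48 or 72 hr at 37 degrees Celsius in a qHTS format.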

HEK293 = assay: as above; details: Five cell lines viability, CellTiter-Glo ATP luminescence, 48-72 h; stronger effect = lower value
Outline: as §2

HaCat [1] = assay: as above; details: Five cell lines viability, CellTiter-Glo ATP luminescence, 48-72 h; stronger effect = lower value
Outline: as §2

KB-3-1 = assay: as above; details: Five cell lines viability, CellTiter-Glo ATP luminescence, 48-72 h, stronger effect = lower value
Outline: as §2

NIH3T3 = assay: as above; details: Five cell lines viability, CellTiter-Glo ATP luminescence, 48-72 h; stronger effect = lower value
Outline: as §2

HACAT [2] = assay: qHTS assay to identify novel small-molecules to repurpose for Merkel cell carcinoma treatment (AID 1296009); details: MCC and control cell lines, CellTiter-Glo viability, 72 h; at 44.8 µM (top of the series) unless noted
Outline: (§3)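 After compound transfer in DMSO, plates were kept 72 hr at 37 degree celsius. Luminescent ATP signal from CellTiter-Glo served as viability measure, normalized against DMSO and no-cell controls.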

MCC-13 = assay: as above; details: MCC and control cell lines, CellTiter-Glo viability, 72 h; series mostly up to 46 µM
Outline: as §3

MCC-26 = assay: as above; details: MCC and control cell lines, CellTiter-Glo viability, 72 h; series mostly up to 46 µM
Outline: as §3

MKL-1 = assay: as above; details: MCC and control cell lines, CellTiter-Glo viability, 72 h; series mostly up to 46 µM
Outline: as §3

MKL-2 = assay: as above; details: MCC and control cell lines, CellTiter-Glo viability, 72 h; series mostly up to 46 µM
Outline: as §3

UISO = assay: as above; details: MCC and control cell lines, CellTiter-Glo viability, 72 h; series mostly up to 46 µM
Outline: as §3

WaGa = assay: as above; details: MCC and control cell lines, CellTiter-Glo viability, 72 h; series mostly up to 46 µM
Outline: as §3

HEK293T = assay: as above; details: MCC and control cell lines, CellTiter-Glo viability, 72 h; at 44.8 µM (top of the series) unless noted
Outline: as §3
Note: nearly all actives have a fitted effect of over 60% in size.

O=C(O)c1ccccc1OP(=O)(O)O
Potency (PC49): inactive | Potency (SC27B): inactive | Potency (TAB109): inactive | Potency (TAB113): inactive | Potency (TAB165): inactive | Potency (W2): inactive | max response (CRL-7250): 3.34% | max response (HEK293): 2.49% | outcome (HaCat [1]): inactive | max response (KB-3-1): 12.4% | max response (NIH3T3): 3.2% | outcome (HACAT [2]): inactive | outcome (MCC-13): inactive | outcome (MCC-26): inactive | outcome (MKL-1): inactive | outcome (MKL-2): inactive | outcome (UISO): inactive | outcome (WaGa): inactive

O=C(O)Cc1ccc(CCNS(=O)(=O)c2ccc(Cl)cc2)cc1
Potency (PC49): inactive | Potency (SC27B): inactive | Potency (TAB109): inactive | Potency (TAB113): inactive | Potency (TAB165): inactive | Potency (W2): inactive | max response (CRL-7250): 2.04% | max response (HEK293): -7.16% | outcome (HaCat [1]): inactive | max response (KB-3-1): 0.272% | max response (NIH3T3): -0.48% | outcome (HACAT [2]): inactive | outcome (MCC-13): inactive | outcome (MCC-26): inactive | outcome (MKL-1): inactive | outcome (MKL-2): inactive | outcome (UISO): inactive | outcome (WaGa): inactive

C[C@]1(Cn2ccnn2)[C@H](C(=O)O)N2C(=O)C[C@H]2S1(=O)=O
max response (CRL-7250): -1.81% | outcome (HEK293): inactive | max response (HaCat [1]): -19.5% | max response (KB-3-1): 13.6% | max response (NIH3T3): -0.883% | outcome (HEK293T): inactive | outcome (MCC-13): inactive | outcome (MCC-26): inactive | outcome (MKL-1): inactive | outcome (MKL-2): inactive | outcome (UISO): inactive | outcome (WaGa): inactive

Cc1cc(C)c(NC(=O)CN(CC(=O)O)CC(=O)O)c(C)c1Br
Potency (PC49): inactive | Potency (W2): inactive | max response (CRL-7250): -2.84% | max response (HEK293): -7.54% | outcome (HaCat [1]): inactive | max response (KB-3-1): 14.1% | max response (NIH3T3): -1.07% | outcome (HACAT [2]): inactive | outcome (MCC-13): inactive | outcome (MCC-26): inactive | outcome (MKL-1): inactive | outcome (MKL-2): inactive | outcome (UISO): inactive | outcome (WaGa): inactive

O=C(/C=C/c1ccccc1)OCc1ccccc1
Potency (PC49): inactive | Potency (SC27B): inactive | Potency (TAB109): inactive | Potency (TAB113): inactive | Potency (TAB165): inactive | Potency (W2): inactive | max response (CRL-7250): 1.75% | max response (HEK293): -4.12% | outcome (HaCat [1]): inactive | max response (KB-3-1): 21.2% | max response (NIH3T3): -4.12% | outcome (HACAT [2]): inactive | outcome (MCC-13): inactive | outcome (MCC-26): inactive | outcome (MKL-1): inactive | outcome (MKL-2): inactive | outcome (UISO): inactive | outcome (WaGa): inactive

O=c1[nH]c(=O)c2ccccc2o1
Potency (PC49): inactive | Potency (SC27B): inactive | Potency (TAB109): inactive | Potency (TAB113): inactive | Potency (TAB165): inactive | Potency (W2): inactive | outcome (CRL-7250): inactive | max response (HEK293): 1.22% | outcome (HaCat [1]): inactive | max response (KB-3-1): -4.12% | max response (NIH3T3): -16.8% | outcome (HACAT [2]): inactive | outcome (MCC-13): inactive | outcome (MCC-26): inactive | outcome (MKL-1): inactive | outcome (MKL-2): inactive | outcome (UISO): inactive | outcome (WaGa): inactive

O=C1c2ccccc2C(=O)C1c1ccc(Br)cc1
Potency (PC49): inactive | Potency (SC27B): inactive | Potency (TAB113): 8.91 µM (active) | Potency (W2): 4.78 µM (active) | max response (CRL-7250): -1.25% | max response (HEK293): -0.633% | outcome (HaCat [1]): inactive | max response (KB-3-1): -16.6% | max response (NIH3T3): -1.29% | outcome (HACAT [2]): inactive | outcome (MCC-13): inactive | outcome (MCC-26): inactive | outcome (MKL-1): inactive | outcome (MKL-2): inactive | outcome (UISO): inactive | outcome (WaGa): inactive

C[C@@H]1CCC[C@H](C)N1
Potency (PC49): inactive | Potency (SC27B): inactive | Potency (TAB109): inactive | Potency (TAB165): inactive | Potency (W2): inactive | max response (CRL-7250): 0.393% | max response (HEK293): -9.02% | outcome (HaCat [1]): inactive | max response (KB-3-1): -5.17% | max response (NIH3T3): 4.6% | outcome (HACAT [2]): inactive | outcome (MCC-13): inactive | outcome (MCC-26): inactive | outcome (MKL-1): inactive | outcome (MKL-2): inactive | outcome (UISO): inactive | outcome (WaGa): inactive
